Bioassay records (PubChem)
NS1 inh = blocks influenza NS1 protein function; Potency, µM (titrated, usually from 46.1 µM), inactives show at the top dose activity, positive = more growth; actives 0.4% (n = 270,000); calls by dose curve; note: actives are rising curves; nearly all actives have a fitted effect of over 50% in size
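In this qHTS, NS1 from influenza A is expressed in budding yeast, where it slows growth. Cells are switched from glucose to 2% galactose medium (pH 6.0, -URA), treated with compound, and growth recovery is read at OD600.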
Pf growth 48h = inhibits P. falciparum growth in the first generation, 48 h; P. falciparum luciferase growth in erythrocytes, 48 h; Potency, µM (highest dose often 28.7 µM), inactives show top-dose activity change, negative = inhibition, actives largely listed as inhibitors; actives 5.9% (n = 310,000); AID 504832; note: % is set by controls: 0 for no effect and ±100 for the full control effect
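Luciferase-expressing parasites in RBCs, 2% Hct / 0.1% parasitemia final; RPMI 1640 + 0.5% Albumax; 37 C, 5% CO2, one generation; luminescence read-out, lower signal = inhibition.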
Sm TGR block = S. mansoni TGR enzyme inhibition; purified TGR, DTNB reduction, TNB absorbance 405 nm; Potency, µM (highest dose often 114 µM), without a hit: at the top dose activity change, negative = inhibition, hits mostly inhibitors; actives 3% (n = 360,000); AID 485364; note: % is set by controls: 0 for no effect and ±100 for the full control effect; nearly all actives have a fitted effect of over 60% in size
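First, TGR (20 nM dispensed) and NADPH were mixed with compound. Second, a 15 min room-temperature incubation followed. Third, further NADPH and then DTNB were added to start the reaction. Finally, TNB absorbance was monitored kinetically.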
Pf growth 96h = inhibits malaria parasite growth, 96 h | P. falciparum luciferase reporter growth, 96 h | Potency, µM (doses to about 28.7 µM), without a hit: top-dose activity change, negative = inhibition, hits mostly inhibitors | actives 6.9% (n = 320,000) | AID 504834; note: % is set by controls: 0 for no effect and ±100 for the full control effect
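Parasite growth measured via integrated firefly luciferase reporter in P. falciparum. Infected erythrocytes at 2% hematocrit, 0.05% parasitemia final were treated 96 hours at 37 C under 5% CO2, and luminescence was read.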
AMA1-RON2 inh = inhibitors of Plasmodium falciparum AMA1-RON2 interaction; Potency, µM (titrated, usually from 58.2 µM), for the others: at the top dose activity change, negative = inhibition, hits mostly inhibitors; actives 0.2% (n = 360,000); AlphaScreen AMA1-biotinylated RON2 peptide binding;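 note: 0% = vehicle wells and -100% = peptide control; nearly all actives have a fitted effect of over 45% in size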
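AMA1 (3D7) with his tag at 25 nM final met compounds first, then biotinylated RON2 peptide at 25 nM; detection used donor plus acceptor beads, 10 µg/mL apiece, read by AlphaScreen after 30 min at room temperature.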
Numbers without * were called inactive; u = inconclusive; x = not tested or not shown. Most compounds without a hit are left out; they make up all but 11% or so of the library. Unless noted, calls come from the whole dose curve; as a rule, active = well fitted curve in the direction sought with a large enough effect; inconclusive = small, poorly fitted or top-dose-only effect, or another doubt; inactive = no such curve, though single readings can be large; an effect the other way counts as inactive or inconclusive. Potency is the fitted concentration of half-maximal effect.

SMILES	NS1 inh	Pf growth 48h	Sm TGR block	Pf growth 96h	AMA1-RON2 inh
CC(=O)c1ccc(N2CCN(C(=O)c3cc(-c4ccncc4)nc4ccc(Br)cc34)CC2)cc1	5%	13µM*	0%	-15%	0%
O=C1SCCC1NC(=O)C(c1ccccc1)c1ccccc1 (stereo not given)	6%	84%	21%	-15%	4%
Fc1ccc(OCCCn2ccnc2)cc1	0%	-1%	11%	u	u
CN(C)C(CNC(=O)c1cccs1)c1cccnc1 (stereo not given)	-4%	6%	0%	8%	24%
CCC(C)(C)n1nnnc1C(c1cc2cc(C)cc(C)c2[nH]c1=O)N1CCN(C(=O)c2ccco2)CC1 (stereo not given)	19%	u	18µM*	1.7µM*	4%
N/C(=N\OC(=O)c1ccccc1F)c1cccc([N+](=O)[O-])c1	-20%	146%	2%	12µM*	1%
O=C(c1ccco1)N1CCN(C(=O)c2cc(-c3ccccc3)nc3ccccc23)CC1	-1%	-18%	-14%	87%	0%
COc1c(O)ccc(/C=C(\C#N)c2nc3ccccc3[nH]2)c1[N+](=O)[O-]	7%	8%	-1%	4.1µM*	43%
Cc1ccc(C(=O)C2=C(O)C(=O)N(CCN3CCOCC3)C2c2ccccn2)o1 (stereo not given)	6%	6%	45µM*	x	x
COc1cc(O)c(C(CCN2CCOCC2)c2ccc3c(c2)OCO3)c(OC)c1 (stereo not given)	-1%	1.7µM*	-30%	2.3µM*	-20%
CCC(=O)Nc1ccc2c(c1)Cc1cc(NC(=O)CC)ccc1-2	7%	8%	0%	0%	3%
CCCCCCCN1C2=NCCN2c2ccccc21	-9%	u	8%	u	3%
CCc1ccc(N(CC)C(=O)c2sc3nc4n(c(=O)c3c2C)CCCC4)cc1	x	x	10µM*	x	x
O=C(COC(=O)c1ccco1)NC12CC3CC(CC(C3)C1)C2	x	x	x	x	11%
COc1ccc(Cl)cc1NC(=O)C(C)N(C)Cc1cccc(Cl)c1Cl (stereo not given)	-2%	12µM*	3%	6.6µM*	10%
O=C(N/N=C/c1ccc(N2CCOCC2)o1)c1cccc([N+](=O)[O-])c1	u	11%	11µM*	13%	53%
Cc1onc(-c2c(F)cccc2Cl)c1C(=O)NC1C(=O)N2C1SC(C)(C)C2C(=O)O (stereo not given)	x	-14%	x	-23%	x
COc1ccc(CCN(/C=C2\Sc3ccccc3C2=O)C(C)=O)cc1OC	-4%	100%	-20%	38%	40%
O=C(CCCNC(=O)c1ccc(Cl)cc1)Nc1ncccc1O	8%	u	1%	8.3µM*	19%
Cc1ccc(C(=O)c2cc([N+](=O)[O-])ccc2N2CCOCC2)c(C)c1	13%	u	11%	10µM*	-18%
O=C1C(=O)N(CCN2CCOCC2)C(c2ccccn2)/C1=C(/O)c1ccccc1 (stereo not given)	5%	18%	u	3%	19%
Cc1c(NC(=O)CN2CCN(C(c3ccccc3)c3ccccc3)CC2)c(=O)n(-c2ccccc2)n1C	-8%	10µM*	-22%	-9%	11%
COc1ccc(-c2nc(C(N)=O)c3c(n2)n(-c2ccccc2OC)c(=O)n3C)c(OC)c1	x	x	3%	x	x
C=C1CN(CC(=O)OC)S(=O)(=O)c2ccccc21	6%	21%	0%	-3%	0%
O=C(Nc1cccc(-c2cccc(F)c2)c1)C1CCN(Cc2ccco2)CC1	2%	-3%	0%	-7%	-9%
SMILES	NS1 inh	Pf growth 48h	Sm TGR block	Pf growth 96h	AMA1-RON2 inh
CCCCN(C(=O)CCC(=O)O)C1CC(=O)N(c2ccc(OCCC)cc2)C1=O (stereo not given)	-7%	0%	-14%	8%	3%
Cc1cccc(C)c1OCc1cc(=O)n2ccsc2n1	x	x	-3%	x	x
O=C(CCl)N1CCN(S(=O)(=O)c2ccc3c(c2)OCCCO3)CC1	x	u	16µM*	u	-6%
CC(C)(C)C(=O)Nc1ccccc1C(=O)Nc1cccnc1	6%	9%	3%	46%	3%
CC(C)(C)n1nnnc1C(CCc1ccccc1)N1CCN(C/C=C/c2ccccc2)CC1 (stereo not given)	x	x	x	x	-23%
COc1ccc(C2=NN(C(=O)c3ccccc3)C(c3ccc(OC)c(OC)c3)C2)c(OC(C)=O)c1 (stereo not given)	-3%	12µM*	-6%	10µM*	x
Cc1cc(C)c(S(=O)(=O)N2CCCc3ccccc32)c(C)c1	-64%	13µM*	3%	u	22%
COc1ccc(Cl)cc1NC(=O)c1nnn(CC(=O)Nc2ccc(C)c(C)c2)c1N	11%	17%	-5%	u	-10%
Cc1ccc(-n2c(=O)c3ccc(C(=O)NCc4ccco4)cc3n(Cc3ccc(Cl)cc3)c2=O)cc1	x	x	8%	x	x
CC(C)c1ccc(S(=O)(=O)N2CCN(C(=O)n3ccnc3)CC2)cc1	x	u	-1%	5.2µM*	-4%
COc1ccccc1-n1c(O)c(/C=N/NC(=S)Nc2ccccc2)c(=O)[nH]c1=S	9%	48%	11µM*	11%	97%
COc1ccccc1N(C(=O)c1cncc(Br)c1)c1nc(-c2ccc(C)cc2)cs1	25%	u	-6%	7.4µM*	-14%
C[C@@]12C(=O)OC(=O)[C@]1(C)[C@H]1CC[C@@H]2O1	x	2µM*	x	1µM*	x
CCOC(=O)CS(=O)(=O)c1nc(-c2ccccc2)cc(C(F)(F)F)n1	-202%	0%	u	39%	6%
CCN(CC)c1ccc(C=C2C(=O)OC(c3ccccc3)OC2=O)cc1 (stereo not given)	x	19%	-27%	-28%	-15%
CCOC(=O)N1CCN(C(=O)c2cc(-c3ccc(OCC)cc3)nc3ccccc23)CC1	-55%	27%	5%	3.7µM*	0%
COc1ccccc1N(CC1CO1)S(=O)(=O)c1ccccc1 (stereo not given)	-36%	8%	2%	u	-8%
CCCN1C2=NCCN2c2ccccc21	-3%	-9%	70%	4.1µM*	-1%
CN(C(=S)NC(=O)c1ccc(Cl)cc1)C1CCCCC1	3%	u	79µM*	10µM*	82%
COC(=O)[C@@]1(Cc2ccc(F)cc2)[C@H]2c3cc(C(=O)N(C)C)n(CCc4ccc(OC)c(Br)c4)c3C[C@H]2CN1C(=O)c1ccccc1	-5%	u	1%	5.9µM*	1%
CN1CCN(c2ccc(Cl)cc2NC(=O)CN2C(=O)NC(C)(c3ccccc3)C2=O)CC1 (stereo not given)	x	2.9µM*	0%	u	43%
O=C(/C=C/c1ccc(Br)cc1)c1ccco1	-41%	13%	-32%	448%	-7%
CC(=O)Oc1cccc(N2C(=O)C3C(C2=O)C2C=CC3C23CC3)c1 (stereo not given)	u	5%	40µM*	80%	-3%
